Only some compounds are listed: those with a hit (about 1.1% of all), similar ones and a draw of the others.
KCNH2 3.1 inh: blocks the human KCNH2 3.1 channel isoform | U2OS KCNH2 3.1, thallium flux FluxOr; stronger effect = lower value | activity change, % (tested at about 1.8 µM) | hit rate 0.95% among 340,000;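 active = maximum activity change below -70%; inconclusive = maximum activity change from -70% to -50%; inactive = maximum activity change above -50%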;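 also: thallium influx rate constant from kinetic fluorescence after stimulation buffer; % is scaled to controls: 0 for no effect and ±100 for the full control effect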
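Steps: virus added to U2OS suspension (4 h, RT, dark); medium with 10% FBS added, cells plated, 37 C overnight; FluxOr/Red40 loading buffer 45 min RT; stimulation buffer, 2 min kinetic read; rate constant normalized.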
KCNH2 WT inh: blocks the wildtype human KCNH2 potassium channel; AID 720551; activity change, % at 1.84 µM; U2OS, BacMam KCNH2, thallium flux FluxOr; stronger effect = lower value; hit rate 0.37% among 340,000; Q12809;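 active = maximum activity change below -70%; inconclusive = maximum activity change between -70% and -50%; inactive = maximum activity change above -50%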; also: % is scaled to controls: 0 for no effect and ±100 for the full control effect
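U2OS cells transduced with wild-type KCNH2 virus are loaded with FluxOr dye for 45 min, and thallium flux is measured in kinetic reads before and after stimulation buffer. Rate constants are normalized to DMSO controls.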
Menin MLL FP FL: menin-MLL binding inhibition, fluorescein peptide. Fluorescence polarization, fluorescein-MLL peptide displacement from menin. 290,000 tested, under 10 active. FP activity change, % at 61.4 µM; active = well fitted curve in the direction sought with a large enough effect in the polarisation, not every such curve was filed as active; inconclusive = small, poorly fitted or top-dose-only effect, or effect the other way, or a change in a side signal; inactive = no such curve, though single readings can be large or run the other way; the % refers to the polarisation; also: % of control where 0% means no effect
Menin-MLL TR inh: menin-MLL binding inhibition, Texas Red mutant peptide | Menin + Texas Red MLL mutant peptide, fluorescence polarization | Potency, µM (titrated, usually from 61.6 µM), for inactives: top-dose FP activity change, negative = inhibition, actives largely listed as inhibitors | hit rate 0.23% among 270,000 | AID 1768; active = well fitted inhibition curve with a large enough effect in the polarisation, with a control signal flat, not every such curve was filed as active; inconclusive = small, poorly fitted or top-dose-only effect, or effect the other way, or a change in a side signal; inactive = no such curve, though single readings can be large or run the other way; the % refers to the polarisation; also: potency is read from the fitted curve at half-maximal effect; % of control where 0% means no effect
MLL CXXC-DNA inh: inhibitors of human MLL CXXC domain-DNA interaction | Q03164 | MLL-CXXC / FITC-HOXA9 DNA fluorescence polarization | Potency, µM (highest dose often 115 µM), for inactives: at the highest dose activity change, negative = inhibition, most hits filed as inhibitors | hit rate 0.037% among 290,000; active = well fitted inhibition curve with a large enough effect in the polarisation, with a control signal flat, not every such curve was filed as active; inconclusive = small, poorly fitted or top-dose-only effect, or effect the other way, or a change in a side signal; inactive = no such curve, though single readings can be large or run the other way; the % refers to the polarisation; also: potency is read from the fitted curve at half-maximal effect
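Steps: dispense CXXC domain solution (7 uM) → pin compounds or unlabeled HOX-A9 DNA control → 5 min ambient → add FLSN-HOX-A9 solution (50 nM) → spin → 30 min ambient → fluorescence polarization. Tris pH 7.5/NaCl/DTT/BSA buffer.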
* = called active by the depositor; ? = inconclusive; / = not tested or not shown; [ ] = dose if it differs, or a comment.

SMILES	KCNH2 3.1 inh	KCNH2 WT inh	Menin MLL FP FL	Menin-MLL TR inh	MLL CXXC-DNA inh
Cc1ccc(C(c2nnnn2Cc2cccs2)N2CCN(Cc3ccc4c(c3)OCO4)CC2)cc1 (stereo not drawn)	-95*	-110*	3	-16%	13%
COc1ccccc1N1CCN(C(=O)CSc2nc3ccccc3o2)CC1	-15	-4	5	-23%	-1%
COn1c(-c2ccccc2)nc2ccc(Cl)cc21	-94*	-6	0	-3%	8%
Nc1nc(CSC(=S)N2CCOCC2)nc(Nc2ccc(F)cc2)n1	-115*	-2	-1	?	15%
Nn1c(=S)[nH]c2sc3c(c2c1=O)CCCC3	-8	-3	/	/	/
COc1ccc(CCNC(=O)CCC(=O)NC2CCCC(C)C2C)cc1OC (stereo not drawn)	3	-7	-1	7%	10%
Clc1ccc(CN2C3=NCCN3c3ccccc32)cc1Cl	-75*	36	0	-11%	1%
CN(CC(=O)Nc1ccc(S(N)(=O)=O)cc1)C1CCCCC1	-4	8	-3	0%	3%
O=C(COC(=O)c1ccc([N+](=O)[O-])cc1Cl)Nc1cccnc1Cl	8	0	/	/	/
Cc1ccc(CNC(=O)c2nnn(-c3cccc(C)c3)c2N)cc1	-108*	25	4	/	0%
CC(=O)OCC(=O)[C@@]1(O)[C@H](C)C[C@@H]2[C@H]3CCC4=CC(=O)C=C[C@]4(C)[C@]3(F)[C@@H](O)C[C@@]21C	/	/	5[24.8 µM]	2%[24.8 µM]	1%[51.4 µM]
CC1=C(C(=O)N(C)C)CC(CC(=O)NCc2cccc3ccccc23)C(=O)N1CCCN1CCCC1=O (stereo not drawn)	-11	-18	/	/	/
COc1ccc(N(Cc2cc3cccc(C)c3[nH]c2=O)S(C)(=O)=O)cc1	-82*	-25	-3	2%	-9%
CCOc1ccc(C(=O)NC(=S)Nc2ccccc2N2CCC(C)CC2)cc1[N+](=O)[O-]	-24	-9	3	-17%	16%
Cc1cccc([C@@H]2[C@@H]3C(=O)N(Cc4ccccc4)C(=O)[C@@H]3[C@]3(Cc4ccc(Cl)cc4)C(=O)N(c4ccc(Br)cc4)C(=O)N23)c1	-29	-13	0	20µM*	19%
COCCNC(=O)C(c1ccccc1)N(C(=O)Cn1nnc2ccccc21)c1cccnc1 (stereo not drawn)	-26	-197*	9	0%	-14%
O=C(c1ccc(=O)[nH]n1)N1CCN(S(=O)(=O)c2ccc(C(F)(F)F)cc2)CC1	3	-9	/	/	/
COc1ccc(CNc2nc3ccccc3n2CCN2CCOCC2)cc1	-36	32	5	0%	-4%
CC1CN(C(=O)COc2coc(CN3CCc4ccccc4C3)cc2=O)CC(C)O1 (stereo not drawn)	0	2	/	/	/
CCn1c(N)[n+](CC(=O)Nc2ccc(SC(F)F)cc2)c2ccccc21	-92*	-36	-1	/	4%
CCCN1CCC(=O)N([C@H](CSc2ccccc2)Cc2ccccc2)CC1	?	34	0	-14%	-3%
COc1ccc(N2CCN(CCCNC(=O)c3cc4sccc4n3C)CC2)cc1	-94*	-109*	2	6%	4%
O=Cc1cn(CCOc2ccccc2)c2ccccc12	-21	-5	-1	3%	4%
COc1ccccc1N(C)C(=O)c1cc(S(=O)(=O)N2CCCC2)cn1C	-4	3	-6	-27%	/
CCOC(=O)C1(CCOc2ccccc2)CCN(Cc2cc(OC)c(O)c(OC)c2)CC1	-77*	-22	0	1%	2%
SMILES	KCNH2 3.1 inh	KCNH2 WT inh	Menin MLL FP FL	Menin-MLL TR inh	MLL CXXC-DNA inh
O=C(Cn1c(NCCCO)nc2ccccc21)c1ccc([N+](=O)[O-])cc1	-73*	-14	0	-2%	0%
COc1ccc(-c2cc(-c3nc4ccccn4c3NCc3ccccc3)ccc2OC)cc1	-101*	-99*	/	/	/
CCn1c(=O)c(C(=O)CN(C)Cc2ccc(F)cc2)c(N)n(Cc2ccccc2)c1=O	-84*	-10	-6	?	5%
CCCCN(CC)CCNC(=O)c1cn(-c2ccc(Cl)cc2)c(=O)c2ccccc12	-78*	?	-17	?	2%
O=C(CCCc1ccccc1)N1CCN(C2CCCCC2)CC1	16	5	-5	5%	10%
CCOC(=O)C1(CCOc2ccccc2)CCN(Cc2ccc(OC)c(COC)c2)CC1	?	-3	0	-9%	-3%
NC(=O)CN1CCN(S(=O)(=O)c2ccc(Br)cc2)CC1	-192*	-11	3	1%	15%
CCn1c(=O)cc(OCC(=O)NCCCN2CCC(C)CC2)c2ccccc21	-77*	-23	1	0%	17%
Cn1c(COc2ccccc2)nnc1SCC(=O)c1cccc([N+](=O)[O-])c1	-92*	-6	5	?	0%
Cc1cccc(C)c1OCc1cc(C(=O)NC2CCC(O)CC2)no1 (stereo not drawn)	21	-4	/	/	-3%
CC(C)N1CC2=C(OC(N)=C(C#N)C2c2cccnc2)/C(=C/c2cccnc2)C1 (stereo not drawn)	-5	-7	-10	25µM*	-22%
Cn1c2c(c(=O)n(C)c1=O)C(c1ccccc1Cl)C(C#N)=C(N)O2 (stereo not drawn)	-105*	0	15	/	-3%
CN(C)c1ncc2nc(-c3ccccc3)c(=O)n(Cc3cccs3)c2n1	/	/	0	12%	/
CCNC(=S)N(Cc1c(C)noc1C)c1ccccc1	7	-8	3	-5%	-7%
CC(=O)c1cccc(CN2CCC(C(=O)Nc3ccc(-c4cccc(C)c4)cc3)CC2)c1	-101*	-13	10	26%	36%
CCOc1cccc2cc(C(=O)Nc3ccccc3-c3ccccc3)c(=O)oc12	-7	-10	1	1%	-2%
Cc1nc(N=Nc2cc([N+](=O)[O-])ccc2Cl)c(COP(=O)(O)O)c(C=O)c1O	/	/	-2	?	/
OC(CNCCc1ccc(C(F)(F)F)cc1)COC(c1ccccc1)c1ccccc1 (stereo not drawn)	-74*	/	-8	?	-8%
CC(=O)Nc1ccc(-c2cc(-c3ccc(NC(C)=O)cc3)nc(-c3ccccc3)n2)cc1	11	-9	6	6.3µM*	11%
COc1ccccc1N1CCN(Cc2nc(N)nc(Nc3ccccc3)n2)CC1	?	46	1	-14%	3%
O=C1CCN(CCc2ccccc2)CCN1C(CSc1ccc(Br)cc1)c1ccccc1 (stereo not drawn)	/	/	6	10%	/
CCOC(=O)C1=C(COC(=O)Cc2ccc(Cl)cc2)NC(=O)NC1C (stereo not drawn)	5	19	/	/	/
Cc1csc(=O)n1CCC(=O)OCc1nnc(-c2ccccc2Cl)o1	3	-85*	/	/	/
COc1ccc(-n2c(SCC(=O)Nc3ccccc3)nnc2-c2ccoc2C)cc1	-105*	-9	/	/	/
COc1ccc(/C=C/C(=O)C23CC4CC(CC(C4)C2)C3)cc1CN1CCOCC1	-14	5	1	?	5%

Source: PubChem
